# Assay outcomes: PubChem BioAssay, The Scripps Research Institute Molecular Screening Center
# Shown are actives, neighbours in structure and some others; about 1.8% of the full set was active somewhere.
# LYPLA1 counter = blocks human lysophospholipase 1, a PME1 counter-screen; O75608; recombinant LYPLA1, FP-Rh probe fluorescence polarization; inhibition, % at 5.9 µM; 0.16% of 320,000 active; AID 2174;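 active means inhibition above the mean of all tested compounds plus 3 SD, set per campaign, cut at about 14% in these data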;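 further: inhibitors block serine hydrolase probe labeling of LYPLA1 so polarization falls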
# Target sequence (O75608 whole entry, looked up): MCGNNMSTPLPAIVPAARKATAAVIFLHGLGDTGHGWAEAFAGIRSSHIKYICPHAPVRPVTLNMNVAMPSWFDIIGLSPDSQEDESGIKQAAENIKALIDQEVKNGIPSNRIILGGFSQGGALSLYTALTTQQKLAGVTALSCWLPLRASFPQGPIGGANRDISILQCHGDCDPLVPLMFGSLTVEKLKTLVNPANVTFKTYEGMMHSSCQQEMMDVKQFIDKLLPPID
# PAD4 FP inh = PAD4 (human) enzyme inhibition; Q9UM07; recombinant PAD4, RCA probe fluorescence polarization; inhibition, % at 6.36 µM; 0.41% of 330,000 active; AID 485272;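 active means percent inhibition above a cutoff equal to the mean of all tested compounds plus 3 SD, cut at about 15% in these data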
# LYPLA2 inh = counter-screen for PME1 inhibitors: inhibitors of human LYPLA2; inhibition, % at 5.9 µM; AID 2177; O95372; recombinant LYPLA2, FP-Rh probe fluorescence polarization; 0.38% of 320,000 active;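 active means inhibition above the screen-wide mean plus 3 SD, limit set per campaign, cut at about 26% in these data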
# Target sequence (O95372 whole entry, looked up): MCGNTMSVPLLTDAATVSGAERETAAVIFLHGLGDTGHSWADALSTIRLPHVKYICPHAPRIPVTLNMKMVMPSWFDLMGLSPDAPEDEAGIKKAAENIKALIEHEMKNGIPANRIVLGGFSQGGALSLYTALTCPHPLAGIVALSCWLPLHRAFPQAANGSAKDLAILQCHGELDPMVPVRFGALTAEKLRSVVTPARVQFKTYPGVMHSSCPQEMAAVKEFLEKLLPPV
# PME-1 inh = blocks human protein phosphatase methylesterase 1. Q9Y570. recombinant PME-1, FP-Rh probe fluorescence polarization. inhibition, % at 5.9 µM. 0.53% of 320,000 active;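 active means inhibition above the campaign mean of all compounds plus 3 SD, cut at about 26% in these data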;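 further: competitive labeling of PME-1 active site by serine hydrolase directed probe; inhibitors block probe labeling so polarization falls and inhibition rises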
# GSTO1 inh = blocks human GSTO1 in RBBP9 counter-screen; 1.1% of 300,000 active; recombinant GSTO1, activity-based probe fluorescence polarization; inhibition, % at 5.96 µM;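 active means inhibition above the campaign mean inhibition plus 3 SD, cut at about 35% in these data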
# Fam108B inh = blocks mouse Fam108B hydrolase in RBBP9 counter-screen. inhibition, % at 9.51 µM. AID 1947. 0.33% of 300,000 active. recombinant Fam108B, FP-Rh probe fluorescence polarization;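 active means inhibition above the screen mean inhibition plus 3 SD, computed separately per campaign, cut at about 18% in these data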;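 further: inhibitors lower polarization as less probe binds the enzyme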
# LYPLA1 conf = counter-screen for PME1 inhibitors: confirmation of human LYPLA1 inhibitors; 69% of 480 active; AID 2233; shares compounds with LYPLA1 counter; inhibition, % at 5.9 µM; recombinant LYPLA1, FP-Rh probe fluorescence polarization;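 active means mean inhibition across replicates above the hit cutoff set in the primary screen, cut at about 15% in these data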;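 further: loss of FP-Rh probe labeling of LYPLA1 seen as lower polarization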
# LYPLA2 confirm = LYPLA2 (human) inhibition, confirmation counter-screen. shares compounds with LYPLA2 inh. recombinant LYPLA2, FP-Rh probe fluorescence polarization. inhibition, % at 5.9 µM. 72% of 1,100 active. AID 2232;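 active means mean inhibition across replicates above the hit cutoff set in the primary screen, cut at about 26% in these data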;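 further: blocked labeling of the enzyme by serine hydrolase FP-Rh probe lowers polarization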
# LYPLA2 ABPP = blocks human acyl-protein thioesterase 2 in gel ABPP | shares compounds with LYPLA2 inh | rhLYPLA2 in mouse brain proteome, gel ABPP FP-Rh | inhibition, % at 20 µM | 30% of 150 active | AID 652029;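 active means inhibition of LYPLA2 enzyme probe labeling above about 50%, limit read from the data; inactive means inhibition below that limit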;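 further: loss of FP-Rh probe labeling of the LYPLA2 gel band measured as band density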
# PAD4 FP conf = confirmation of human PAD4 inhibitors; recombinant PAD4, RCA probe fluorescence polarization; inhibition, % at 6.36 µM; AID 488796; 28% of 1,200 active; shares compounds with PAD4 FP inh;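 active means mean inhibition across replicates above the hit cutoff set by the earlier primary screen, cut at about 15% in these data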;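 further: inhibitors block active-site labeling by the probe so polarization falls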
# Hits are given with their value; n = inactive; x = no result given.
SMILES,LYPLA1 counter,PAD4 FP inh,LYPLA2 inh,PME-1 inh,GSTO1 inh,Fam108B inh,LYPLA2 confirm,others
Cc1onc(-c2ccccc2Cl)c1C(=O)NCc1ccc2c(c1)cc(C)n2C,16,38,n,n,n,n,x,LYPLA1 conf=n;PAD4 FP conf=n
COc1ccc(N2CCN(C(=O)C3CCN(S(=O)(=O)c4cccs4)CC3)CC2)cc1,n,n,43,n,n,n,52,LYPLA2 ABPP=n
O=C(COC(=O)c1cncc(Br)c1)NCc1ccc(Cl)cc1,n,n,27,n,n,n,n,
CCN1C(=O)CC(C(=O)Nc2ccc(F)cc2)SC1=Nc1ccc2c(c1)OCO2 (configuration not stated),n,n,36,n,n,n,n,
COc1cccc(N(C(=O)c2cnccn2)C(C(=O)NC2CCCCC2)c2ccc(Cl)cc2)c1 (configuration not stated),n,n,n,n,n,n,x,
C#CCn1c(=NC(=O)CN2C(=O)CCC2=O)sc2cc(S(N)(=O)=O)ccc21,n,n,32,n,n,n,47,
CCN(CC)c1ccc(C(=O)Nn2cnc3ccccc3c2=O)cc1,n,n,n,n,n,n,x,
COc1ccc(N2CCN(C(=O)C3CCN(S(=O)(=O)c4ccc5c(c4)oc(=O)n5C)CC3)CC2)cc1,n,n,32,n,n,n,41,
C[C@H]1Oc2ccccc2C(=O)C1C(=O)c1ccccc1 (some centres not stated),n,n,n,n,n,n,x,
O=C(c1cc(COc2ccc(F)cc2Cl)on1)N1CCC(c2ccncc2)CC1,n,n,33,n,n,n,30,
COC(=O)CNc1cc(S(=O)(=O)N2CCCCC2)ccc1Oc1ccc(C(=O)OC)cc1,n,n,n,n,n,n,x,
CC(C)=CCC/C(C)=C/CNC(=O)C[C@H]1C[C@H](C(=O)N2CCOCC2)[C@@]2(CCC3CCCC3)c3[nH]c4cc(-c5ccco5)ccc4c3CCN2C1=O,x,n,x,x,x,x,x,
C(=C\c1nccc2c1[nH]c1ccccc12)/c1ccccc1,n,n,n,n,n,n,x,
O=C(NCCNc1ccc([N+](=O)[O-])cc1C(F)(F)F)c1ccccc1F,n,n,27,n,n,n,n,
COc1cc(/C=N/NC(=O)c2cccc([N+](=O)[O-])c2)ccc1OC(=O)c1ccco1,n,n,n,n,n,n,x,
Fc1ccc(CSc2ncnc3ccccc23)cc1,n,n,26.1,n,n,n,25.9,
COc1ccc(S(=O)(=O)N2CCCCC2)cc1NC(=O)c1ccc(N2CCCC2=O)cc1,n,n,n,n,x,x,x,
CC(=O)c1ccc(N2CCN(c3ccc(S(=O)(=O)NCCN(C)C)cc3[N+](=O)[O-])CC2)cc1,n,n,28,n,n,n,31,
CCN(CC)S(=O)(=O)c1ccc(N2CCCCC2)c(NC(=O)C2CCN(C(=O)c3ccc(F)cc3)CC2)c1,n,n,n,n,n,n,x,
CCC(C)C1=CC(=Nc2c(C)n(C)n(-c3ccccc3)c2=O)C=C(C(C)CC)C1=O (configuration not stated),n,n,n,n,n,n,x,
O=C(N/N=C/c1cc2c(cc1Cl)OCO2)c1ccc2c(c1)OCCO2,n,n,n,n,n,n,x,
CC(=O)c1ccc(N2CCN(c3ccc(S(=O)(=O)NCCCN(C)C)cc3[N+](=O)[O-])CC2)cc1,n,n,26,n,n,n,n,
Cc1nccn1CC(=O)N/N=C/c1cccc(O)c1,n,n,n,n,n,n,x,
COc1ccc(N=C2SC(C(=O)Nc3ccc4c(c3)OCO4)CC(=O)N2C)cc1 (configuration not stated),n,n,53,n,n,n,39,
O=[N+]([O-])c1ccc(CN2CCOCCOCCN(Cc3ccc([N+](=O)[O-])cc3)CCOCC2)cc1,n,n,37,n,n,n,n,
SMILES,LYPLA1 counter,PAD4 FP inh,LYPLA2 inh,PME-1 inh,GSTO1 inh,Fam108B inh,LYPLA2 confirm,others
CCCCCCCCCC(=O)Nn1cnc2ccccc2c1=O,n,n,71,n,n,n,75,LYPLA2 ABPP=52
Cc1ccc(C(=O)NCC(=O)OCN2C(=O)c3ccccc3C2=O)cc1C,n,n,n,n,x,x,x,
O=C(c1cc([N+](=O)[O-])ccc1N1CCCC1)N1CCCCC1,n,n,n,n,n,n,x,
CCN(CC)S(=O)(=O)c1ccc(N2CCOCC2)c(NC(=O)COc2ccc(C#N)cc2)c1,n,n,77.1,n,n,n,78.5,LYPLA2 ABPP=64.0
CCN(CC)S(=O)(=O)c1ccc(N2CCOCC2)c(NC(=O)c2cc(=O)[nH]c3ccccc23)c1,n,n,35.8,n,n,n,43.0,
CO/N=C/c1ccc(N2CCN(C(=O)c3ccc(Cl)cc3Cl)CC2)c([N+](=O)[O-])c1,n,n,48,n,n,n,50,
CN(CC(=O)O/N=C(\N)c1ccc([N+](=O)[O-])cc1)S(=O)(=O)c1ccc2ccccc2c1,n,n,59,n,n,n,63,LYPLA2 ABPP=n
N=C1/C(=C\c2coc3ccccc3c2=O)C(=O)N=C2SC=CN12,n,n,n,n,n,n,x,
CCOC(=O)c1c(C)nc2c(c1-c1ccccc1)C(=O)c1ccccc1-2,n,n,n,n,n,n,x,
COC(=O)CNC(=O)c1sc2ncn(CC(=O)Nc3ccc(C)c(Cl)c3)c(=O)c2c1C,n,n,40,n,n,n,46,
CC(C)CC(C)c1cc(N)nc2nc3ccccc3n12 (configuration not stated),n,n,n,n,n,n,x,
CCN(CC(=O)Nc1cc(C)on1)CC(=O)Nc1ccccc1C(F)(F)F,n,n,n,n,x,x,x,
CCOC(=O)Nc1nnc(-c2ccccc2OC)s1,n,n,n,n,n,n,x,
CCCN(CCC)C(=O)c1ccc2c(c1)S(=O)(=O)c1ccccc1C2=O,n,n,31.2,n,n,n,n,
O=C(Cn1cnc2ccccc2c1=O)c1ccc2ccccc2c1,n,n,27,n,n,n,n,
Cc1ccc(Cn2c(C(C)Nc3nc(-c4ccc(Cl)c([N+](=O)[O-])c4)cs3)nc3cc(C(F)(F)F)ccc32)cc1 (configuration not stated),n,n,n,n,n,n,x,
Cn1c(O)c(C2=c3ccccc3=NC2=O)[nH]c1=S,n,n,n,n,n,n,x,
COc1ccccc1C(=O)NCC(=O)OCC(=O)N(CC(C)C)c1c(N)n(Cc2ccccc2)c(=O)[nH]c1=O,n,n,n,n,n,n,x,
CCn1c(CSc2nc3ccccc3[nH]2)nc2cc(C(=O)O)ccc21,20,32,n,n,n,n,x,LYPLA1 conf=n;PAD4 FP conf=34
